Active and inactive are the calls of the source. Unless noted, the rule behind the calls is not given here.

In PubChem BioAssay one finds composite z-score and z-score data, which are given here for 5 compounds.

Experiment [1] can be described thus: anti-His antibody binders, primary screen, artefact control for SMM control protein annotation, biochemical, small-molecule microarray, 635 nm fluorescence (AID 1128).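 Note: score merges feature fluorescence with signal-to-noise for each printed compound spot.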 The following applies: anti-His Alexa647 antibody binding, higher = more signal.
The subject of experiment [2] is Human papillomavirus type 1a E7 protein (residues 1-88). Description: HPV1a E7 small-molecule binders, primary screen, biochemical, small-molecule microarray, residues 1-88, 635 nm (AID 1129). The note with it: small-molecule microarray binding, fluorescence 635 nm; higher = more signal.
The target of experiment [3] is Focal adhesion kinase 1 (Homo sapiens) (UniProt Q05397). Description: small-molecule microarray binders of FAK, primary screen, biochemical, 635/667 nm fluorescence, BSA, DTT (AID 1130).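 Note: composite of spot emission at 667 nm and signal to noise over triplicate slides.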 The note with it: PTK2 binding, 635 nm fluorescence, higher = more signal.
Sequence of Focal adhesion kinase 1 (Homo sapiens) (Q05397 whole entry, looked up): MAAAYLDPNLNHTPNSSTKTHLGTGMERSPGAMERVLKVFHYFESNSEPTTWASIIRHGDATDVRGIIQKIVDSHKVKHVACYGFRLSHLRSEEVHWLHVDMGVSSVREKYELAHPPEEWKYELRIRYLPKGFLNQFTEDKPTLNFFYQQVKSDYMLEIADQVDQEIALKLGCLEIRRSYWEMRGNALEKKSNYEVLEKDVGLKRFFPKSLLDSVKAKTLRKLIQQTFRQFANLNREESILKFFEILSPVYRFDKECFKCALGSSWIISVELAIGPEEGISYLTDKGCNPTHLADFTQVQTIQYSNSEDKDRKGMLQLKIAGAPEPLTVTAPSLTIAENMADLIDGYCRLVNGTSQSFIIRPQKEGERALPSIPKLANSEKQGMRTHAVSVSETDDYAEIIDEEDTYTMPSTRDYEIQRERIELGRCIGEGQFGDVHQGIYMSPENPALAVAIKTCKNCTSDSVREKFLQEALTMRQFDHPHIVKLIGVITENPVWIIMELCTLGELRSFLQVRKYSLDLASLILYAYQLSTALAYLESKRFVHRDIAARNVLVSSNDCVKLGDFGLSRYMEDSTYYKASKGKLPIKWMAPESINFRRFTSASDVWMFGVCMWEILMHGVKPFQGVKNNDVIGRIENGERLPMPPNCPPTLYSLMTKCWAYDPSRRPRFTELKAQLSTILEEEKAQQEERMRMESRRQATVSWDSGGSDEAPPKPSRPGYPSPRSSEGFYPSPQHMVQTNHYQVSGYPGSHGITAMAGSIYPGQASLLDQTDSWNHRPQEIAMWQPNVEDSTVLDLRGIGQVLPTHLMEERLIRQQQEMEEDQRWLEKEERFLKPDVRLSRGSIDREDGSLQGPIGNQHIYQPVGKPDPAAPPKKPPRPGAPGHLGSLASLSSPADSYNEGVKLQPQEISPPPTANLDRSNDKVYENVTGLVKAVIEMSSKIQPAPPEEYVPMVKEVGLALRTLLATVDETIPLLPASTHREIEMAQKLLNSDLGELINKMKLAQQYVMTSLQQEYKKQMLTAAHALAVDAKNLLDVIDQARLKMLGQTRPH
For experiment [4], the system named is Fibrinogen (Alexa647-labelled). Description: fibrinogen binders on compound microarrays, profiling panel, artefact control for SMM control-protein annotation, biochemical, small-molecule microarray, 635/667 nm fluorescence (AID 1131).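 Note: z-score merges 667 nm fluorescence with per-spot signal-to-noise over triplicate slides.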 The note with it: fibrinogen-A647 binding fluorescence, higher = more signal.
For experiment [5], the target named is Follistatin (Homo sapiens) (UniProt P19883). Description: follistatin binders on small-molecule microarrays, primary screen, biochemical, small-molecule microarray, 635/667 nm fluorescence (AID 1132). The note with it: FST binding, 635 nm fluorescence, higher = more signal.
Sequence of Follistatin (Homo sapiens) (P19883 whole entry, looked up): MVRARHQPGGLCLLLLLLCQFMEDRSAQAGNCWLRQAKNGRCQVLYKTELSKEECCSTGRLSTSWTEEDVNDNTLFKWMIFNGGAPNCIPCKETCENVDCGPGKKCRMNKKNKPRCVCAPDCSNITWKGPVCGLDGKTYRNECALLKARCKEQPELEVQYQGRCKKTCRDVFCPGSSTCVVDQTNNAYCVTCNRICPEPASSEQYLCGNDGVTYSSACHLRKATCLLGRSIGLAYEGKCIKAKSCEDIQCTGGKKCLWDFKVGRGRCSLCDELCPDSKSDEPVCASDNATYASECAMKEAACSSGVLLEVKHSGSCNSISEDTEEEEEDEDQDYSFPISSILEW
Experiment [6] has as its target Fibroblast growth factor 2 (Homo sapiens) (UniProt P09038). Briefly: FGF2 binders on small-molecule microarrays, primary screen, biochemical, small-molecule microarray, 635/667 nm fluorescence (AID 1133). The following applies: small-molecule microarray binding, FGF2, fluorescence 635/667; higher = more signal.
Experiment [7] can be described thus: mitochondrial membrane potential change in A549 cells, profiling panel, cell-based, JC-1 fluorescence, basal, 24 h, 100 nL (AID 1138).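 Note: A549 lung adenocarcinoma cells under basal conditions with no added stimulus; test concentration not given here.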 The note with it: higher = more signal.
Experiment [8] deals with Lefty1. Briefly: Lefty1 binders on small-molecule microarrays, primary screen, biochemical, small-molecule microarray, 635/667 nm fluorescence (AID 1139). The note with it: small-molecule microarray binding, fluorescence 635/667; higher = more signal.
In experiment [9] the test system is wheat germ agglutinin (Triticum aestivum), Alexa647-labelled. Description: wheat germ agglutinin binders on compound microarrays, profiling panel, artefact control for SMM control-protein annotation, biochemical, small-molecule microarray, 635/667 nm fluorescence (AID 1140).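 Note: score merges 667 nm feature emission with signal to noise over triplicate slides.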 The following applies: WGA-A647 binding, 635 nm fluorescence, higher = more signal.
The target of experiment [10] is Luciferin 4-monooxygenase (Photinus pyralis) (UniProt P08659). Description: firefly luciferase enzyme inhibitors, primary screen, biochemical, luminescence, purified enzyme, 2006 set (AID 1141).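 Note: cell-free assay with purified firefly luciferase at 100 ng per well in PBS; test concentration not given here.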 The following applies: SteadyGlo luminescence, 30 min, higher = more signal, called active from +8 up or from −8 down.
Sequence of Luciferin 4-monooxygenase (Photinus pyralis) (P08659 whole entry, looked up): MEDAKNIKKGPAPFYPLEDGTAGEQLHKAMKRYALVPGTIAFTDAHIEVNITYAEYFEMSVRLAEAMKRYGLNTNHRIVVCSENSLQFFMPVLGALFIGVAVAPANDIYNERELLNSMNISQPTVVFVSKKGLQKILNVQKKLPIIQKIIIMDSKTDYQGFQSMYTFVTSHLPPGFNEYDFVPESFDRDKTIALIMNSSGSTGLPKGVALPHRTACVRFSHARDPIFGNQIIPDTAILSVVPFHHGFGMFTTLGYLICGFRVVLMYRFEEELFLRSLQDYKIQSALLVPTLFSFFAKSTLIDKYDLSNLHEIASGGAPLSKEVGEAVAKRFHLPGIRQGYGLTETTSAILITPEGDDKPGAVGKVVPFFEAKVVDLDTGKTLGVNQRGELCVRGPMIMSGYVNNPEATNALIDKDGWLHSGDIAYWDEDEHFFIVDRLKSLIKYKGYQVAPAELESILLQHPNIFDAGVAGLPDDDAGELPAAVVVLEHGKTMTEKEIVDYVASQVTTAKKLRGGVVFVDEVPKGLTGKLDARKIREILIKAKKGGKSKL
In experiment [11] the test system is Wnt5a (protein binding on small-molecule microarray). Description: Wnt5a binders on small-molecule microarray, primary screen, biophysical, 635/667 nm fluorescence (AID 1142).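 Note: fluorescence read at 667 nm with signal to noise per printed feature.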 The following applies: 635 nm fluorescence, higher = more signal.
Experiment [12] in a line: cell viability in Huh7 cells, primary screen, cytotoxicity control for HCV replication inhibitor project, CellTiter-Glo luminescence, basal, 48 h (AID 1143).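 Note: Huh7 hepatoma cells carrying a hepatitis C replication reporter with no stimulus; test concentration not given here.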 The note with it: Huh7 HCV replicon, higher = more signal, called active from +8 up or from −8 down. (In general: ATP-based viability assays read luminescence as a measure of living cells.)
Experiment [13] can be described thus: P. aeruginosa biofilm formation inhibitors, primary screen, PAO1 strain, BacTiter-Glo luminescence, LB-PBS (AID 1144). The note with it: 12 h, higher = more signal.
The nature of experiment [14]: CREB reporter modulators without forskolin, primary screen, cell-based, PC12, CRE-LacZ reporter, unstimulated (AID 1145). The following applies: no forskolin, luminescence, 4.5 h, higher = more signal, called active from +8 up or from −8 down.
Experiment [15] in a line: CREB reporter modulators under forskolin, primary screen, cell-based, PC12, CRE-LacZ reporter, forskolin-stimulated (AID 1146).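 Note: PC12 cells with 6xCRE LacZ reporter stimulated by forskolin 10 µM; beta-galactosidase reporter signal reflecting CREB driven transcription.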 The note with it: luminescence, 4.5 h, higher = more signal, called active from +8 up or from −8 down.
Experiment [16] concerns the target Streptavidin (Streptomyces avidinii) (UniProt P22629). Description: streptavidin binders on small-molecule microarray, primary screen, artefact control for SMM compound annotation, biophysical, 635/667 nm fluorescence (AID 1147).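 Note: signal reflects streptavidin binding to arrayed compounds as a control protein.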 The following applies: streptavidin binding, higher = more signal.
The nature of experiment [17]: small-molecule binders of probe aInhba, primary screen, biochemical, small-molecule microarray, 635/667 nm fluorescence (AID 1148).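 Note: score merges 667nm spot fluorescence with signal-to-noise for antibody binding to printed compounds.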 The note with it: higher = more signal.
Experiment [18] addresses Torsin-1A (Homo sapiens) (UniProt O14656). Description: torsin A binders from cell lysate, primary screen, small-molecule microarray, wild-type, 635/667 nm (AID 1149). The note with it: COS7 hTOR1A-WT lysate, 635 nm fluorescence, higher = more signal.
The target is the same in experiment [19]. Description: small-molecule binders of mutant TOR1A in lysate, primary screen, cell lysate, small-molecule microarray, COS7 lysate, 635/667 nm fluorescence (AID 1150).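 Note: score pools 667 nm emission and signal to noise measuring lysate protein binding.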 The following applies: COS7 hTOR1A mutant lysate, 635 nm fluorescence, higher = more signal.
The subject of experiment [20] is Sonic hedgehog protein (Shh). Briefly: small-molecule binders of Shh protein, primary screen, biochemical, small-molecule microarray, 635/667 nm fluorescence (AID 1151).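 Note: Shh protein binding to compounds spotted on small-molecule microarray slides; score combines spot fluorescence intensity with signal-to-noise across triplicate slides.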 The note with it: small-molecule microarray binding, 635 nm fluorescence; higher = more signal.

Sequence of Fibroblast growth factor 2 (Homo sapiens) (P09038 whole entry, looked up): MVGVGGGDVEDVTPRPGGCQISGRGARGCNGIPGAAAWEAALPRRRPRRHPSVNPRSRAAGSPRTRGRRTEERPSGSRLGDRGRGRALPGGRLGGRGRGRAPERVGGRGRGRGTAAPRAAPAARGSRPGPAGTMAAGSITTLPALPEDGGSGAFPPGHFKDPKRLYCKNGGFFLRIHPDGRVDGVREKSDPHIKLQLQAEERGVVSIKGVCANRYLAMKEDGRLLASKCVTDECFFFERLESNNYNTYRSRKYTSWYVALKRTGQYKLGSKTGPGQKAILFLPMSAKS
Sequence of Torsin-1A (Homo sapiens) (O14656 whole entry, looked up): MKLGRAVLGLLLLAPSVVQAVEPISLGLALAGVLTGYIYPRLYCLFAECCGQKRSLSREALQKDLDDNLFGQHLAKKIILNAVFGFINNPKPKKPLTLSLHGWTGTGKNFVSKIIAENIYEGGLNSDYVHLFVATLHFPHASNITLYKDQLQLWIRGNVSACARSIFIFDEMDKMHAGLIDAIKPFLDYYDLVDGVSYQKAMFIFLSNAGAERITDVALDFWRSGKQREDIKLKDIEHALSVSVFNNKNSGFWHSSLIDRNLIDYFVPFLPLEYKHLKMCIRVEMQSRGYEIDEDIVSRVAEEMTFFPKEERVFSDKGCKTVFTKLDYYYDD
Sequence of Streptavidin (Streptomyces avidinii) (P22629 whole entry, looked up): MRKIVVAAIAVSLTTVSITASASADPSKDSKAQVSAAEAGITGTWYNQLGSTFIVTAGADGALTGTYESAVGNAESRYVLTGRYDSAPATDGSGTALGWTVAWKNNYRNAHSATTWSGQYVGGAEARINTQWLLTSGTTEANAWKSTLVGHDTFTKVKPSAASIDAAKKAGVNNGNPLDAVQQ

For the compound `CN1C(=O)C2C=CC(C(O)C3=C[C@H]4C[C@@H](C3)C4(C)C)N(Nc3ccc([N+](=O)[O-])cc3[N+](=O)[O-])C2C1=O` (stereo not given in full), the composite z-score in [1] came to 1.45; in experiment [2], 1.16; in experiment [3] it was 0.588; in [4], 0.978; in experiment [5], 1.07; in experiment [6], 0.0958. The composite z-score in experiment [8] amounted to 0.181; in [9], 1.02; in [11], 0.325; in experiment [16], 1.56; in experiment [17] it was 0.421; in experiment [18], 0.124. For the same compound, the composite z-score was 0.566 in experiment [19] and 0.0842 in experiment [20]. Moreover, the z-score is 0.731 in experiment [7]; -0.88 (inactive) in experiment [10]; -0.119 (inactive) in [12]; -0.184 (inactive) in experiment [13]; 0.443 (inactive) in [14]; -0.946 (inactive) in [15].
`CC(C)OC(=O)C1=CCC(c2cccc(Cl)c2)O1` (stereo not given): the composite z-score in experiment [1] was 0.872; in experiment [2], 0.291; in [3], -0.0871; in experiment [4], 0.455; in experiment [5], -0.328; in experiment [6], -1.59. Besides, the composite z-score in experiment [8] is -1.11; in [9], 0.58; in [11], -0.593; in experiment [16], 0.245; in experiment [17], -0.191; in experiment [18] it was 1.07. Further, the composite z-score is -0.268 in experiment [19] and -1.49 in experiment [20]. The z-score was -1.4 in experiment [7]; 2.09 (inactive) in [10]; -5.17 (inactive) in [12]; -2.12 (inactive) in experiment [13]; -0.471 (inactive) in experiment [14]; -0.154 (inactive) in experiment [15].
Regarding `C=CC[C@@]1(C(N)=O)N=C(c2ccc(OCCCO)cc2)O[C@@H]1c1ccccc1N=[N+]=[N-]`, the composite z-score was 1.91 in experiment [1]; 1.24 in experiment [2]; 0.231 in experiment [3]; 0.183 in [4]; 1.34 in [5]; 1.14 in experiment [6]. Besides, the composite z-score in [8] came to 1.04; in [9] it was 1.13; in [11] it was 0.373; in experiment [16], 0.496; in experiment [17] it was 0.195; in experiment [18], 1.02. In addition, the composite z-score stood at 0.705 in [19] and 0.821 in experiment [20]. Also, the z-score in experiment [7] was 0.755; in [10], -5.82 (inactive); in experiment [12] it was -0.656 (inactive); in experiment [13] it was -0.0376 (inactive); in experiment [14] it was 0.614 (inactive); in experiment [15], -1.89 (inactive).
On to `CCCC[C@H]1C[C@@H]1[C@@H]1N(P(=O)(c2ccccc2)c2ccccc2)[C@](CO)(c2ccccc2)CC12CC2`, for which the composite z-score is 0.108 in [1]; 1.12 in experiment [2]; 0.737 in experiment [3]; 0.936 in [4]; 0.156 in experiment [5]; -1.11 in experiment [6]. For the same compound, the composite z-score was -0.519 in experiment [8]; 0.434 in experiment [9]; 0.326 in [11]; 1.15 in experiment [16]; 0.0403 in [17]; -0.57 in [18]. Besides, the composite z-score is 0.515 in experiment [19] and -1.36 in experiment [20]. For the same compound, the z-score in experiment [7] is -1.75; in experiment [10], 2.75 (inactive); in experiment [12] it was -3.16 (inactive); in experiment [13] it was 0.76 (inactive); in experiment [14] it was -0.561 (inactive); in experiment [15] it was -1.24 (inactive).
As to `O=C1C[C@@](C(=O)O)(c2ccc([N+](=O)[O-])cc2)[C@@H](c2ccc(CO)cc2I)N1C1CCCCC1`, the composite z-score in [1] was found to be 0.806; in experiment [2], 0.796; in experiment [3], 0.113; in experiment [4], 0.873; in experiment [5], 0.539; in experiment [6], 0.293. Also, the composite z-score in [8] is 0.471; in experiment [9], 0.832; in [11], 0.45; in [16], 0.988; in experiment [17], 0.0905; in experiment [18] it was -0.757. Besides, the composite z-score in experiment [19] is 0.206; in experiment [20], -0.196. Further, the z-score in experiment [7] is -0.706; in [10], -0.411 (inactive); in [12], -4.77 (inactive); in experiment [13], -2.27 (inactive); in experiment [14] it was -0.619 (inactive); in experiment [15], -0.598 (inactive).
